Cruzain inh noDet – qHTS Assay for Promiscuous and Specific Inhibitors of Cruzain (without detergent) | Cruzipain (Trypanosoma cruzi), P25779 | purified cruzain, Z-FR-AMC fluorescence, no detergent | Potency, µM, actives largely listed as inhibitors | 200,000 compounds, 2.3% hits | AID 1476, 2009; note: nearly all actives have a fitted effect of over 40% in size
Target sequence (P25779 123-467 limits assumed): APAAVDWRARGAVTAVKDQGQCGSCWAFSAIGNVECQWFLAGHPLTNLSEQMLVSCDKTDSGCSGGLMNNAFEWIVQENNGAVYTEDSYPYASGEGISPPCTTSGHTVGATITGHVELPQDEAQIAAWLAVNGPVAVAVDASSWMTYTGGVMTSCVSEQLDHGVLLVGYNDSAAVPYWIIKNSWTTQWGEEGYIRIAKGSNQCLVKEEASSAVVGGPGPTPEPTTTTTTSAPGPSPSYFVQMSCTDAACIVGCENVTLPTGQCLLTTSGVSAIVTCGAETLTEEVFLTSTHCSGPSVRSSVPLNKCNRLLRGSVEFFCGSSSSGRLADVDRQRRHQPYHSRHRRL
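Purified cruzain at 1.5 nM, pre-incubated 15 min with compound at room temperature in 100 mM sodium acetate pH 5.5, 5 mM DTT, 0.00005% Triton X-100. Reaction started with 2 uM Z-FR-AMC; AMC fluorescence increase over 60 s gives rate.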
Cruzain Triton – qHTS Assay for Promiscuous and Specific Inhibitors of Cruzain (with detergent) | Potency, µM, most hits filed as inhibitors | purified cruzain, Z-FR-AMC fluorescence, 0.01% Triton | 200,000 compounds, 0.43% hits; note: nearly all actives have a fitted effect of over 40% in size
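Cruzain (1.5 nM) preincubated 15 min at RT with compound in 100 mM sodium acetate pH 5.5, 5 mM DTT, 0.01% Triton X-100. Reaction started with 2 uM Z-FR-AMC; AMC fluorescence (ex 360/em 450 nm) change over 60 s gave rate.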
Each line names hits and unclear results; the compound was inactive in the other large screens. This is a sample that favours compounds with a hit; in the whole collection about 2.5% have one here. Calls come from the whole dose curve; as a rule, active = well fitted curve in the direction sought with a large enough effect; inconclusive = small, poorly fitted or top-dose-only effect, or another doubt; inactive = no such curve, though single readings can be large; an effect the other way counts as inactive or inconclusive.

O=C(CCC(=O)OCC(=O)c1ccc(-c2ccccc2)cc1)Nc1cccc(Cl)c1	Cruzain inh noDet 25µM
O=C(Cn1cc(C(=O)C2CCCCC2)c2ccccc21)Nc1ccccc1Cl	none
Cc1ccc(CNC(=O)C2CCN(S(=O)(=O)c3c(C)noc3/C=C/c3cccs3)CC2)cc1	none
O=C(Nc1ccc(N2CCCCC2)cc1)c1ccccc1	none
CCCCCCOC(=O)C(C#N)c1nc2ccccc2nc1N1CCN(C)CC1 (stereo not drawn)	none
COc1ccccc1NS(=O)(=O)c1ccc(C)c(NC(=O)c2ccc(S(=O)(=O)N3CCCCCC3)cc2)c1	Cruzain inh noDet 32µM
CC(=O)Nc1ccc(C2=NN(Cc3nnc(-c4ccccc4)o3)C(=O)SC2)cc1	Cruzain inh noDet inconclusive
O=C(Nc1ccc(F)cc1F)c1cc(-c2ccccc2O)no1	Cruzain inh noDet inconclusive
COc1cccc(CNC(=O)N2CCc3c(sc4c3CCCC4)C2c2ccc(F)cc2)c1 (stereo not drawn)	Cruzain inh noDet 6.3µM
CCOc1cc(/C=N/NC(N)=O)cc(Br)c1OCC(=O)Nc1cccc2ccccc12	Cruzain inh noDet 6.3µM
COc1ccccc1NC(=O)c1ccc(S(=O)(=O)N2CCCC2)cc1	none
CCOc1ccccc1C(=O)Nc1ccc(S(=O)(=O)N(Cc2ccccc2)c2ccccc2)cc1	none
Cc1cc(NC(=O)COC(=O)c2n[nH]c3ccccc23)no1	none
CCOc1ccc(CNC(=O)CCCn2nc(C)c3sc4ccccc4c3c2=O)cc1	Cruzain inh noDet 20µM
O=C(N/N=C/c1ccc2c(c1)OCO2)C1COc2ccccc2O1 (stereo not drawn)	none
Cc1ccc(-c2cc(-c3ccccc3)[nH]c(=S)c2C#N)cc1	Cruzain inh noDet 16µM
CCCCNc1cc(C)nc(NCc2ccccc2)n1	none
CCOc1ccccc1NC(=O)CSc1nccn1Cc1ccc(F)cc1	none
CC(C)CCn1c(=O)c2sccc2n2c(CCCC(=O)Nc3ccc(C(C)C)cc3)nnc12	none
c1cc(-c2ccncc2)ccn1	none
Cc1ccc(-c2ccc(C(=O)Nc3ccccc3)o2)c2ccccc12	Cruzain inh noDet inconclusive
Cc1cc(C)cc(OCC(=O)Nc2ccc(S(=O)(=O)Nc3onc(C)c3C)cc2)c1	none
Cc1cc2oc(=O)cc(-c3ccccc3)c2c(C)c1-c1ccc(F)c(Cl)c1	Cruzain inh noDet 5.6µM
Cc1ccc(NC(=O)c2ccc3c(O)c(S(=O)(=O)c4ccccc4)c(=O)[nH]c3c2)cc1Cl	none
Cc1ccc(C(=O)Nc2ccc(N3CCOCC3)cc2)cc1	none
CC(C)(C)c1ccc(C2Sc3ccccc3NC3=C2C(=O)c2ccccc23)cc1 (stereo not drawn)	Cruzain inh noDet 7.9µM
CCCCCCCCOC(=O)C(NC(=O)CCC(=O)Nc1ccc(S(N)(=O)=O)cc1)C(O)c1ccccc1 (stereo not drawn)	Cruzain inh noDet 7.94µM
Cn1c(SCC(=O)Nc2cccc(Br)c2)nnc1-c1cc2ccccc2o1	Cruzain inh noDet 13µM
Cc1cc(C(=O)Cn2nc(C(=O)O)c3ccccc3c2=O)c(C)n1-c1ccccc1	Cruzain inh noDet 25µM
C=CCSc1nnc2c(n1)OC=Nc1ccc(Br)cc1-2	Cruzain inh noDet 25µM
O=[N+]([O-])c1ccc(C2Oc3ccccc3C3CC(c4ccccc4)=NN32)s1 (stereo not drawn)	Cruzain inh noDet 16µM
CC1=C(SCCC#N)S/C(=C2\SC(C)=C(SCCC#N)S2)S1	Cruzain inh noDet 25µM
COc1ccc(NC(=O)C(Cc2ccccc2)NS(=O)(=O)c2ccc3c(c2)CCN3C(C)=O)cc1 (stereo not drawn)	none
O=C(Nc1ccc(Cl)cc1F)c1cnc2sc(N3CCOCC3)nn2c1=O	none
COc1ccc2c(c1)c1c(c(=O)n(CCc3ccccc3)c(=O)n1Cc1ccc(Cl)cc1)n2C	none
COCCNC(=O)C1=CC(c2ccc3c(c2)OCO3)=NS(=O)(=O)N1C	none
CCOC(=O)c1cccc(NC(=O)CC2C(=O)N(c3ccc(OC)cc3)C(=O)N2C2CCCC2)c1 (stereo not drawn)	none
CCCCNC(=O)CC1C(=O)N(Cc2ccccc2)C(C)c2nc3ccccc3n21 (stereo not drawn)	Cruzain inh noDet 13µM
Cc1c(C(=O)OC(C)C)sc(NC(=O)C2c3ccccc3Oc3ccccc32)c1C(=O)OC(C)C	Cruzain inh noDet inconclusive
CN(C)S(=O)(=O)c1ccc(C(=O)Nc2cc(S(=O)(=O)Nc3ccccc3Cl)ccc2N2CCCCC2)cc1	Cruzain inh noDet 25µM
Cc1cccc(C)c1NC(=O)COc1ccc2c(C)c(Cc3ccccc3)c(=O)oc2c1C	Cruzain inh noDet 12.6µM
N#Cc1c(NC(=S)NC(=O)c2ccccc2)sc2c1CCCC2	none
COC(=O)c1c(NC(=O)c2ccccc2N(C)S(=O)(=O)c2ccccc2)sc2c1CCCC2	Cruzain inh noDet 25µM
CCOc1cc(CNCCSc2nnnn2-c2ccccc2)ccc1OC	none
CC(C)C[C@@H](CC(=O)N[C@@H](CCCN)CC(=O)N[C@@H]1CCCC[C@H]1C(=O)N[C@H](CC(=O)N[C@@H](CCC(=O)O)CC(=O)O)Cc1ccccc1)NC(=O)[C@@H]1CNCC[C@H]1N	none
CCOc1ccc(-c2nc(SCC(=O)Nc3ccc(C)c(C)c3)n3[nH]c(=O)cc3n2)cc1	none
CCOC(=O)c1oc2ccc(S(=O)(=O)n3nc(-c4ccc(Cl)cc4)cc3N)cc2c1C	Cruzain inh noDet 13µM
CCc1ccc2[nH]c(O)c(N=Nc3nc(-c4ccccc4)cs3)c2c1	Cruzain inh noDet 20µM
CC(=O)Nc1nc2ccccc2n1CCOc1ccccc1	none
O=C1CN(C(=O)CSc2nc3ccccc3n2CCc2ccccc2)c2ccccc2N1	none
Cc1c(C(=O)N/N=C/c2ccc(N(C)C)cc2)[nH]c2ccc(Cl)cc12	Cruzain inh noDet 10µM
Cc1ccc(-c2sc(C(=O)Nc3ccc(Br)cc3)cc2CC(=O)O)cc1	Cruzain Triton inconclusive
CCN1CCN(Cc2c(O)ccc3oc(C)c(C(=O)Nc4ccc(OC)c(Cl)c4)c23)CC1	none
CC(C)C(C(=O)OCC(=O)c1cccc([N+](=O)[O-])c1)N1C(=O)[C@@H]2[C@H]3CC[C@H](C3)[C@@H]2C1=O (stereo partly drawn)	Cruzain inh noDet inconclusive, Cruzain Triton 16µM
CC(C)c1ccc(Nc2c(-c3ccccn3)nc3ccccn23)cc1	none
CC(C)(C)OC(=O)N1CCC(c2c(C(=O)NCCN3CCc4ccccc4C3)cnn2-c2ccc(F)cc2)CC1	none
Cc1nn(C)c2c1c(C(F)(F)F)cc(=O)n2C(C)C(=O)NCCc1ccc(Cl)cc1 (stereo not drawn)	none
O=C1N/C(=C/c2ccco2)C(=O)N1Cc1ccccc1F	none
Cc1ccc(SCc2ccc(C(=O)Nc3cc([N+](=O)[O-])ccc3C)cc2)cc1	none
O=C(NCc1ccc(Cl)cc1)c1cc(-c2ccc(F)cc2)on1	Cruzain inh noDet inconclusive
Cc1ccc(CN2CCSc3ccc(C(=O)Nc4ccc(F)cc4F)cc32)cc1	Cruzain inh noDet inconclusive
COc1ccc(/C=C/c2nnc(NC(=O)COc3ccc(C)cc3)s2)cc1	Cruzain inh noDet inconclusive
CCc1cc2ccccc2nc1SCC(=O)Nc1cc(C)on1	none
CCOc1ccc(C2C(C#N)=C(N)N3C(=C2C#N)Sc2ccccc23)cc1 (stereo not drawn)	Cruzain inh noDet inconclusive
CCN(CC)CCOc1ncnc2c1oc1ccccc12	none
